# Laboratory results taken from PubChem BioAssay AID1159580 (chemical genetic matrix, 2015).
# Several values for one entry are separate records, joined by “and”; a condition that tells them apart may be missing. Equal values may be shown once. The campaign covered roughly 5,500 compounds. About 2,000 (36%) were called active. Not shown: some 18% with an inconclusive outcome. This is one part of the list. Unmarked numbers belong to inactive results. No stated cut-off is given here; in the data, active means normalized growth mostly below about 0.91 (no sharp cut-off); inconclusive means no clear call, values can overlap the other calls; inactive means mostly above about 0.92.
# Test: chemical genetic growth profiling, strain panel (AID 1159580);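 further: tested at 20 µM; growth read once vehicle control cultures reached saturation at 30 °C; 1 = growth at the plate median or of vehicle wells; lower values mean less growth of the strain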
# Details: S. cerevisiae deletion strains, growth OD
smiles,measurement,setting,value
CC1=C(/C=C/C(C)=C/C=C/C(C)=C/C(=O)O)C(C)(C)CCC1,normalized growth,"locus YAL013W, strain DEP1, active compounds read low",0.993 and 1.03
same,normalized growth,"locus YAL021C, strain ccr4, active compounds read low",1.01
same,normalized growth,"locus YAL026C, strain drs2, active compounds read low",0.958
same,normalized growth,"locus YAL030W, strain snc1, active compounds read low",0.996
same,normalized growth,"locus YAL040C, strain CLN3, active compounds read low",1.03
same,normalized growth,"locus YBL061C, strain skt5, active compounds read low",0.952
same,normalized growth,"locus YBR009C, strain hhf1, active compounds read low",0.968
same,normalized growth,"locus YBR021W, strain FUR4, active compounds read low",1.04
same,normalized growth,"locus YBR023C, strain chs3, active compounds read low",0.959
same,normalized growth,"locus YBR171W, strain sec66, active compounds read low",1
same,normalized growth,"locus YBR229C, strain ROT2, active compounds read low",1.01
same,normalized growth,"locus YBR231C, strain swc5, active compounds read low",0.996
same,normalized growth,"locus YBR279W, strain paf1, active compounds read low",0.994
same,normalized growth,"locus YCL011C, strain gbp2, active compounds read low",0.976
same,normalized growth,"locus YCL016C, strain dcc1, active compounds read low",0.951
same,normalized growth,"locus YCL029C, strain bik1, active compounds read low",1.02
same,normalized growth,"locus YCL061C, strain MRC1 (second series), active compounds read low",1.01
same,normalized growth,"locus YCL061C, strain MRC1, active compounds read low",0.969
same,normalized growth,"locus YCL069W, strain vba3, active compounds read low",1
same,normalized growth,"locus YCR088W, strain abp1, active compounds read low",0.993
same,normalized growth,"locus YDL005C, strain med2, active compounds read low",0.998
same,normalized growth,"locus YDL035C, strain GPR1, active compounds read low",0.998
same,normalized growth,"locus YDL040C, strain nat1, active compounds read low",1
same,normalized growth,"locus YDL074C, strain BRE1, active compounds read low",0.995
same,normalized growth,"locus YDL101C, strain DUN1, active compounds read low",1.01
same,normalized growth,"locus YDL134C, strain PPH21, active compounds read low",1.01
same,normalized growth,"locus YDL185W, strain tfp1, active compounds read low",1.03
same,normalized growth,"locus YDL192W, strain arf1, active compounds read low",1.03
same,normalized growth,"locus YDR001C, strain nth1, active compounds read low",1
same,normalized growth,"locus YDR069C, strain doa4, active compounds read low",0.979
same,normalized growth,"locus YDR101C, strain arx1, active compounds read low",1.03
same,normalized growth,"locus YDR137W, strain rgp1, active compounds read low",0.824 (active)
same,normalized growth,"locus YDR150W, strain NUM1, active compounds read low",1.02 and 1.01
same,normalized growth,"locus YDR159W, strain sac3, active compounds read low",0.928
same,normalized growth,"locus YDR162C, strain NBP2, active compounds read low",1.01
same,normalized growth,"locus YDR195W, strain ref2",1.03
same,normalized growth,"locus YDR297W, strain sur2, active compounds read low",0.991
same,normalized growth,"locus YDR318W, strain mcm21, active compounds read low",1.01
same,normalized growth,"locus YDR334W, strain swr1, active compounds read low",1.02
same,normalized growth,"locus YDR335W, strain msn5, active compounds read low",0.962
same,normalized growth,"locus YDR363W, strain ESC2, active compounds read low",0.994
same,normalized growth,"locus YDR388W, active compounds read low",1.03
same,normalized growth,"locus YDR392W, strain spt3, active compounds read low",0.513 (active)
same,normalized growth,"locus YDR502C, strain sam2, active compounds read low",1.03
same,normalized growth,"locus YEL003W, strain gim4, active compounds read low",1.01
same,normalized growth,"locus YEL037C, strain rad23, active compounds read low",1
same,normalized growth,"locus YEL061C, strain CIN8 (second series), active compounds read low",1.01
same,normalized growth,"locus YEL061C, strain CIN8, active compounds read low",1.01
same,normalized growth,"locus YER002W, strain NOP16, active compounds read low",1.03
same,normalized growth,"locus YER015W, strain faa2, active compounds read low",0.995
same,normalized growth,"locus YER016W, strain bim1, active compounds read low",0.954
same,normalized growth,"locus YER110C, active compounds read low",1.04
same,normalized growth,"locus YER111C, strain swi4, active compounds read low",1
same,normalized growth,"locus YER155C, strain BEM2 (second series), active compounds read low",0.953
same,normalized growth,"locus YER155C, strain BEM2, active compounds read low",1.01
same,normalized growth,"locus YER167W, strain BCK2, active compounds read low",1.01
same,normalized growth,"locus YFR010W, strain ubp6, active compounds read low",0.99
same,normalized growth,"locus YGL078C, strain dbp3, active compounds read low",1.03
same,normalized growth,"locus YGL086W, strain mad1, active compounds read low",1.02
same,normalized growth,"locus YGL167C, strain pmr1, active compounds read low",1.02
same,normalized growth,"locus YGL173C, strain kem1, active compounds read low",0.97
same,normalized growth,"locus YGL227W, strain vid30, active compounds read low",1.03
same,normalized growth,"locus YGL240W, strain doc1, active compounds read low",0.992
same,normalized growth,"locus YGL248W, strain PDE1, active compounds read low",1.01
same,normalized growth,"locus YGL253W, strain hxk2, active compounds read low",0.99
same,normalized growth,"locus YGR078C, strain PAC10, active compounds read low",0.996
same,normalized growth,"locus YGR135W, strain pre9, active compounds read low",1.01
same,normalized growth,"locus YGR229C, strain SMI1, active compounds read low",0.996 and 0.979
same,normalized growth,"locus YGR252W, strain gcn5, active compounds read low",1.08
same,normalized growth,"locus YHR013C, strain ard1, active compounds read low",0.942
same,normalized growth,"locus YHR027C, strain rpn1, active compounds read low",0.975
same,normalized growth,"locus YHR030C, strain SLT2, active compounds read low",1.01 and 0.982
same,normalized growth,"locus YHR079C, strain IRE1 (second series), active compounds read low",1.01
same,normalized growth,"locus YHR079C, strain IRE1, active compounds read low",1.01
same,normalized growth,"locus YHR094C, strain hxt1, active compounds read low",1.03
same,normalized growth,"locus YHR129C, strain ARP1, active compounds read low",1.01
same,normalized growth,"locus YHR142W, strain chs7, active compounds read low",0.957
same,normalized growth,"locus YHR200W, strain rpn10, active compounds read low",1.04
same,normalized growth,"locus YIL066C, strain RNR3, active compounds read low",1
same,normalized growth,"locus YIL073C, strain SPO22, active compounds read low",1.04
same,normalized growth,"locus YIL125W, strain kgd1, active compounds read low",1.03
same,normalized growth,"locus YIR030C, strain dcg1, active compounds read low",1.03
same,normalized growth,"locus YJL092W, strain hpr5, active compounds read low",0.988
same,normalized growth,"locus YJL095W, strain BCK1 (second series), active compounds read low",0.987
same,normalized growth,"locus YJL095W, strain BCK1, active compounds read low",0.999 and 0.96
same,normalized growth,"locus YJL115W, strain asf1, active compounds read low",1
same,normalized growth,"locus YJL129C, strain trk1, active compounds read low",0.963
same,normalized growth,"locus YJL134W, strain LCB3, active compounds read low",1.01
same,normalized growth,"locus YJL154C, strain vps35, active compounds read low",1.02
same,normalized growth,"locus YJL164C, strain tpk1, active compounds read low",0.971
same,normalized growth,"locus YJL166W, strain qcr8, active compounds read low",0.987
same,normalized growth,"locus YJL168C, strain set2, active compounds read low",1.04
same,normalized growth,"locus YJL187C, strain SWE1 (second series), active compounds read low",1.01
same,normalized growth,"locus YJL187C, strain SWE1, active compounds read low",0.989
same,normalized growth,"locus YJR043C, strain POL32, active compounds read low",1.01
same,normalized growth,"locus YJR066W, strain TOR1, active compounds read low",0.926
